Shown are actives, neighbours in structure and some others; about 5.5% of the full set was active somewhere.
RORg inh = blocks mouse ROR gamma transcriptional activity; Potency, µM (series often up to 53.6 µM), actives largely listed as inhibitors; hit rate 5.4% among 310,000; P51450; AID 2551; Drosophila S2 Gal4-RORgamma UAS-luciferase reporter, 20 h; note: nearly all actives have a fitted effect of over 60% in size
Target sequence (P51450 whole entry, looked up, the tested form may be a part): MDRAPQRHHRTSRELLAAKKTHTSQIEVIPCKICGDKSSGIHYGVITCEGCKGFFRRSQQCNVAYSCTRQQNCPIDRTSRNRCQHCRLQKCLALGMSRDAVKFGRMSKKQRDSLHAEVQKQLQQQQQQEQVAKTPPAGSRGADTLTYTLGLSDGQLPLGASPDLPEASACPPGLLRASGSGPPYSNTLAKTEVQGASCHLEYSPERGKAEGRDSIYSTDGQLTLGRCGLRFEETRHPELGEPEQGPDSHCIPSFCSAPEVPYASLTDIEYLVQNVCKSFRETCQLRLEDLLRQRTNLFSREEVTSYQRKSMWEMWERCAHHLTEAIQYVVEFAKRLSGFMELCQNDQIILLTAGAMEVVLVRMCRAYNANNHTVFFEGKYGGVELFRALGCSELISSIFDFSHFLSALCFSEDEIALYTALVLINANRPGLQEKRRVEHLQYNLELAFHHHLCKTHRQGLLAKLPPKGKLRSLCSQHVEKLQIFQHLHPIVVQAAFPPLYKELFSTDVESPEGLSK
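Luminescence from a UAS-regulated Photinus luciferase reporter in stably transfected Drosophila Schneider cells is measured; decreased signal marks ROR gamma inhibition. Fusion expression is induced by 700 uM copper sulfate for 20 hr.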
uPA generation = blocks generation of uPA at the cell surface | cell surface uPA generation assay, qHTS | Potency, µM (titrated, usually from 38.3 µM), usual class: inhibitors | hit rate 0.31% among 330,000 | AID 540303; active = well fitted inhibition curve with a large enough effect; inconclusive = small, poorly fitted or top-dose-only effect; inactive = no such curve, though single readings can be large or run the other way; tested in mouse RAW 264.7 cells; note: nearly all actives have a fitted effect of over 55% in size
Integrin act MD = activates integrin-mediated alleviation for muscular dystrophy; alpha7betagal myoblasts, beta-gal FDG fluorescence, 48 h; Potency, µM (highest dose often 38.3 µM), actives largely listed as activators; hit rate 0.064% among 350,000; AID 624291; note: nearly all actives have a fitted effect of over 60% in size
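alpha7betagal+/- myoblasts (passage 13, 250/well) treated 48 h at 37C with compounds at 1:260 dilution of DMSO stock. Lysed, then beta-galactosidase activity read as FDG fluorescence (ex 480/em 540) after 30 min, with pre-read for autofluorescence.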
Chronic BCR inh = inhibitors of chronic active B-cell receptor signaling. ABC-DLBCL IkBa-CBG/CBR reporter, luminescence ratio, 4 h. Potency, µM (series often up to 46.1 µM), hits mostly inhibitors. hit rate 0.05% among 340,000. AID 493014; active = well fitted inhibition curve with a large enough effect in the signal ratio, with a control signal flat, not every such curve was filed as active; inconclusive = small, poorly fitted or top-dose-only effect, or effect the other way, or a change in a side signal; the % refers to the signal ratio
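Doxycycline induced both beetle luciferases in TMD8 lymphoma cells; IKK-driven degradation limits the IkappaBalpha-fused green signal, while red luminescence normalises for cell number and nonspecific effects. Compounds tested up to 46 uM, 4 hrs.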
Gal4-VP16 FLuc = inhibits Gal4-VP16 luciferase reporter, ROR gamma counter-screen; Drosophila S2 Gal4-VP16 UAS-luciferase, luminescence, 20 h; Potency, µM (titrated, usually from 53.6 µM), actives largely listed as inhibitors; hit rate 3.5% among 310,000;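 note: Gal4-VP16 expression switched on by copper sulfate through the metallothionein promoter; nearly all actives have a fitted effect of over 50% in size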
Mito fusion yeast = mitochondrial division inhibition or fusion activation; AID 485298; Potency, µM (top dose mostly 46.1 µM), hits mostly activators; hit rate 0.23% among 320,000; S. cerevisiae fusion-defective mutant growth rescue, CellTiterGlo 48 h; note: nearly all actives have a fitted effect of over 45% in size
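Compounds are tested for their ability to restore growth of mitochondrial fusion-defective yeast strains at non-permissive 37C in YPEG medium over 48 hours. Viability is quantified by luciferase luminescence.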
Hits are given with their value; - = inactive; ? = inconclusive; . = no result shown; [ ] = another dose, or the depositor's remark. Unless noted, calls come from the whole dose curve; as a rule, active = well fitted curve in the direction sought with a large enough effect; inconclusive = small, poorly fitted or top-dose-only effect, or another doubt; inactive = no such curve, though single readings can be large; an effect the other way counts as inactive or inconclusive.

SMILES	RORg inh	uPA generation	Integrin act MD	Chronic BCR inh	Gal4-VP16 FLuc	Mito fusion yeast
COC(=O)c1ccc2nc(-c3ccc4c(c3)OCO4)cn2c1	?	-	-	-	?	-
CCC(=O)CC	-	.	.	.	-	.
CC(Oc1ccccc1)C(=O)NNC(=O)c1ccccn1 (stereo unspecified)	7.9µM	-	-	?	?	-
CC1CCN(S(=O)(=O)c2ccc(C(=O)Nc3nnc(-c4ccco4)o3)cc2)CC1	0.35µM	-	-	-	0.5µM	-
COc1ccc(C(=O)Nc2nc3ccccc3s2)cc1OC	-	-	-	-	?	-
CN1C(=O)/C(=C/c2ccc(OCc3ccccc3F)cc2)NC1=S	?	-	-	?	-	-
Cc1ccc(S(=O)(=O)CNC(=O)c2ccccc2)cc1	?	-	-	?	-	-
CCn1cc(S(=O)(=O)Nc2ncccn2)cn1	-	-	-	-	-	-
CC(=O)Oc1cc(C)c(OC(C)=O)c2ccccc12	-[10 µM]	.	.	.	-	.
Cc1cc(Br)c2c(c1)/C(=C/C(=O)c1cccs1)C(=O)N2	11µM	-	-	?	18µM	-
COc1ccccc1N1CCN(C(=O)c2noc(C)c2[N+](=O)[O-])CC1	-	-	-	-	-	-
COc1ccc(-c2cn3nc4c(nc3n2)CCCC4)cc1	?	-	-	-	1.26µM	-
O=C(O)Cc1ccc(NC(=O)c2cnccn2)cc1	11µM	-	-	-	?	-
CCOC(=O)C(=N/O)/C(C)=N/NC(=O)C(=O)Nc1ccc(Cl)cc1	-	?	-	-	20µM	-
Cc1nn(-c2ccccc2)c(N2CCCC2)c1/C=N/NC(=O)c1ccccc1O	10µM	-	-	?	10µM	-
O=C(C1CC1)N1N=C(c2ccccc2)CC1(O)C(F)(F)F (stereo unspecified)	-	-	-	-	-	-
O=C(CSC1=NS(=O)(=O)c2ccccc21)Nc1ccccc1	?	?	-	?	20µM	-
CCOc1cc(C(=O)Oc2cc(C)[nH]c(=O)c2[N+](=O)[O-])cc(OCC)c1OCC	-	-	?	-	-	-
NC[C@@H]1O[C@H](C23CC4CC(CC(C4)C2)C3)Cc2c1ccc(O)c2O	?	?	.	-	?	?
Cc1sc(N/N=C/C=C/c2ccccc2)nc1-c1ccccc1	3.5µM	-	-	-	?	-
CC1(C)CC(=O)C/C(=N\NC(=O)C2CC2c2ccccc2)C1 (stereo unspecified)	-	-	-	-	-	-
CC(=O)Nc1nc2ccccc2n1CCOc1ccccc1Cl	0.79µM	-	-	?	1.3µM	-
CCCc1ccc(C(C)NC(=S)NCc2ccc(F)cc2)cc1 (stereo unspecified)	0.631µM	-	-	?	3.16µM	-
CC1=C(C(=O)Nc2ccccc2)C(c2ccc[nH]2)n2ncnc2N1 (stereo unspecified)	.	.	.	?	.	-
C=CCN1C(=O)C(Cc2ccc(Br)cc2)S/C1=N\N=C\c1ccco1 (stereo unspecified)	14.1µM	-	-	-	-	-
SMILES	RORg inh	uPA generation	Integrin act MD	Chronic BCR inh	Gal4-VP16 FLuc	Mito fusion yeast
Cc1cccc(NCc2ccc(O)c3ncccc23)c1	6.31µM	-	-	-	?	-
CCCC[C@@H]1CNC(=S)N1CCCc1cc(OC)c(OC)c(OC)c1	8.9µM	-	-	-	?	-
COc1ccc(C)cc1NC(=O)Nc1ccc(Br)cn1	10µM	-	-	?	-	-
N/C(=N\NC(=O)c1sccc1OCc1ccc(Cl)cc1Cl)c1ccccn1	2.24µM	-	-	-	5.62µM	-
C=CC[C@@H]1C=C[C@H](O/N=C\[C@@H](C)[C@H](OCc2ccccc2)C(C)C)[C@H](CO)O1	-[10 µM]	.	.	.	-[10 µM]	.
C=C(C)COc1ccc(-c2nc(N)ncc2Oc2ccccc2OC)c(O)c1	-	-	-	?	-	-
COc1ccc(NC(=O)NNC(=O)c2ccc(Cl)cc2Cl)cc1OC	-	-	-	-	-	-
COc1ccc2c(C)nc(Nc3nc(C)cc(C)n3)nc2c1	0.251µM	.	-	?	1.26µM	-
COc1cc(CNc2ccc3[nH]c(=O)[nH]c3c2)ccc1OCc1ccc(Cl)cc1	2.8µM	?	-	-	?	-
Clc1ccc2nc(-c3ccncc3)cc(-c3ccccc3)c2c1	-	-	-	-	-	-
CCCN(CCC)S(=O)(=O)c1ccc(C(=O)Nc2nnc(COC)o2)cc1	0.56µM	?	-	-	2.2µM	-
Cn1nnnc1N=N/C(=N/Nc1ccccc1)c1ccccc1	0.35µM	-	-	?	2.2µM	-
Cc1ccc(/C=C/c2ccc3cccc(O)c3n2)s1	14µM	-	-	?	?	-
C/C(=N\NC(=O)c1ccc(O)cc1)c1cc2ccccc2o1	6.3µM	-	-	?	10µM	-
Cc1ccc(C)c(NC(=O)CSc2c(C)cnc3c2c(=O)n(C)c(=O)n3C)c1	.	.	.	-	.	.
O=C(N/N=C/c1ccc[nH]1)c1cc(-c2cccs2)nc2ccccc12	2.8µM	.	-	?	6.3µM	-
COc1ccc2nc(NNC(=O)c3cc(=O)c4ccccc4o3)sc2c1	8.9µM	?	-	-	?	-
O=C(NCc1ccncc1)c1nc(-c2ccc(C(F)(F)F)cc2)no1	?	-	-	-	?	-
Cc1ccccc1/C=N/N1C(=O)CSC1=S	-	-	-	-	-	-
COC(=O)CSc1ncnc2c1sc1nc3c(cc12)COC(C)(C)C3	-	-	-	-	-	-
O=c1[nH][nH]c2ccccc2c1=O	-	-	-	-	-	-
Cc1ccc(N=C2NC(=O)/C(=C/c3cn(C)c4ccccc34)S2)cc1C	13µM	-	-	-	?	?
CCc1nnc(NC(=O)c2ccc(S(=O)(=O)NCC(C)C)cc2)s1	-	-	12.6µM	-	-	-
COc1ccc2nc(Nc3ccc4c(c3)OCO4)sc2c1	-	-	-	?	?	-
Cn1c(=O)c2c(nc(NCc3ccccc3)n2Cc2ccc(F)cc2)n(C)c1=O	?	.	.	?	14µM	-
SMILES	RORg inh	uPA generation	Integrin act MD	Chronic BCR inh	Gal4-VP16 FLuc	Mito fusion yeast
Cc1c(C(=O)NC2CC2)oc2ccccc12	.	-	?	?	.	-
Cc1ccc(NC(=O)c2cc3c(s2)CCCC3)cc1	?	-	-	-	-	-
O=C(Nc1ncnc2sc3c(c12)CCCCC3)c1ccc(F)cc1	7.08µM	-	-	?	12.6µM	-
O=C(CCN1C(=O)/C(=C/c2ccccc2Cl)SC1=S)N1CCCC1	8.91µM	-	-	-	-	-
O=C(CN(C(=O)CCC(=O)Nc1ccccn1)C1CCCC1)NCc1ccccc1	-	-	-	-	-	-
Cc1ccc(C2=NCCn3c2c2ccccc2[n+]3[O-])cc1	.	-	-	-	.	-
COc1ccc(NCc2ccc([N+](=O)[O-])s2)c(OC)c1	-	-	-	?	11µM	-
COCCCNC(=S)Nc1cccc(SC)c1	1.58µM	-	-	?	11.2µM	-
